Laboratory results from PubChem BioAssay.

Legend:
[1] = test system: Human papillomavirus type 1a protein E7 (residues 44-93); assay: small molecules binding HPV E7 44-93 – biochemical, small-molecule microarray, residues 44-93, 635 nm fluorescence, primary screen (AID 1108); conditions: fluorescence 635 nm, higher = more signal;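 note: E7 fragment applied at 1 µg/mL in TBST for 1 h at 4 C; score combines spot fluorescence with its signal to noise ratio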
[2] = hepatitis C replication reporter changes, two-sided – Huh7 cells, luciferase reporter, HCV replication inhibitor project, primary screen (AID 1109); conditions: Huh7 HCV replicon luciferase reporter, 48 h; higher = more signal;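 note: huh7 hepatoma cells harbouring a luciferase neomycin HCV replicon reporter; luciferase luminescence as measure of HCV replicon replication; test concentration not given here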
[3] = target: Left-right determination factor 2 (Homo sapiens) (UniProt O00292); assay: small molecules binding LEFTY2 protein – biochemical, small-molecule microarray, 635 nm fluorescence scan, primary screen (AID 1110); conditions: higher = more signal
Left-right determination factor 2 (Homo sapiens), sequence (O00292 whole entry, looked up): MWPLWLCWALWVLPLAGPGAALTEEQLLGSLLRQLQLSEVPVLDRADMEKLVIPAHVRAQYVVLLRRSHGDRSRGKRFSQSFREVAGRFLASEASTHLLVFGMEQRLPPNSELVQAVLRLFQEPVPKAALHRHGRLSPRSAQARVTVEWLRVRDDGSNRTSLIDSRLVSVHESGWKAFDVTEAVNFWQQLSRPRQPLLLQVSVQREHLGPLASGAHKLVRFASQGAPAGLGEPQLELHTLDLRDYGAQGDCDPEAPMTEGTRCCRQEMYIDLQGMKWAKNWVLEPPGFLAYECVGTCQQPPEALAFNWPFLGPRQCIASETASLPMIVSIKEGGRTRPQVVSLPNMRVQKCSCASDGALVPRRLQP

[4] = target: Calmodulin-1 (Homo sapiens) (UniProt P0DP23); assay: small molecules binding calmodulin-1 with EGTA – biochemical, small-molecule microarray, Cy5-labelled CALM1, profiling panel (AID 1111); conditions: Cy5-CALM1 binding fluorescence, higher = more signal;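 note: labelled calmodulin applied in Tris saline Tween buffer holding calcium plus EGTA and DTT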
[5] = target: Calmodulin-1 (Homo sapiens) (UniProt P0DP23); assay: small molecules binding Ca-loaded calmodulin-1 – biochemical, small-molecule microarray, Cy5-labelled CALM1, plus calcium, artefact control for SMM control-protein annotation, profiling panel (AID 1112); conditions: Cy5-CALM1 binding fluorescence, higher = more signal;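 note: score merges spot fluorescence with signal to noise from triplicate slides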
[6] = probe aWnt5a binding to arrayed compounds – biochemical, biotinylated probe, 635/667 nm fluorescence, primary screen (AID 1113); conditions: small-molecule microarray, higher = more signal;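 note: score merges 667 nm fluorescence intensity with signal-to-noise per printed feature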
[7] = probe aShh binding to arrayed compounds – biochemical, biotinylated probe, 635/667 nm fluorescence, primary screen (AID 1114); conditions: small-molecule microarray, higher = more signal;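 note: probe is biotin-labelled aShh protein from a stem cell growth factor screen; measures binding of labelled protein to compounds printed on the slide; score merges feature fluorescence at 667 nm with signal-to-noise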
[8] = probe aNog binding to arrayed compounds – biochemical, biotinylated probe, 635/667 nm fluorescence, primary screen (AID 1115); conditions: small-molecule microarray, higher = more signal;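 note: probe is biotinylated aNog protein used at 0.15 µg/mL for 1 h at 4 C; z-score combines 667 nm fluorescence of each spot with its signal to noise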
[9] = target: Torsin-1A-interacting protein 1 (Homo sapiens) (UniProt Q5JTV8); assay: compound microarray binding of lysate hLAP1 – cell lysate, small-molecule microarray, COS7 lysate, 635/667 nm fluorescence, primary screen (AID 1116); conditions: 635 nm fluorescence, higher = more signal
Torsin-1A-interacting protein 1 (Homo sapiens), sequence (Q5JTV8 whole entry, looked up): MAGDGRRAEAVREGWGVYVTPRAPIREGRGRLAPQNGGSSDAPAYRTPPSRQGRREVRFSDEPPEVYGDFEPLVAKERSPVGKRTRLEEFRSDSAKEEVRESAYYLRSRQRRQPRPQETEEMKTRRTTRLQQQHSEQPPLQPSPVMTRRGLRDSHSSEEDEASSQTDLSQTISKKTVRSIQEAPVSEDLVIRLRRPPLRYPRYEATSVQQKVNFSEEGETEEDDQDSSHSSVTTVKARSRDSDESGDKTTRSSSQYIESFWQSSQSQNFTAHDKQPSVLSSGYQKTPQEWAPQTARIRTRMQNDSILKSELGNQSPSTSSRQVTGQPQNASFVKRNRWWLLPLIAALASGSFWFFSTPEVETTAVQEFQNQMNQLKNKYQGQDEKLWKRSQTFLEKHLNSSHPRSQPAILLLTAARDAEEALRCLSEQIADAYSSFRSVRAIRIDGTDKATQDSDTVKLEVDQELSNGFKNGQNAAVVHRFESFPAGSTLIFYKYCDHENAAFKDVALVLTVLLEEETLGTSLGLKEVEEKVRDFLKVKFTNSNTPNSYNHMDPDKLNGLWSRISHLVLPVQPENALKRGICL

[10] = target: Alpha-bungarotoxin (Bungarus multicinctus) (UniProt P60615); assay: compounds binding labelled alpha-BTX control protein – biochemical, small-molecule microarray, Alexa647 label, 635/667 nm fluorescence, artefact control for SMM control protein annotation, profiling panel (AID 1117); conditions: alpha-BTX-A647 binding fluorescence, higher = more signal
Alpha-bungarotoxin (Bungarus multicinctus), sequence (P60615 whole entry, looked up): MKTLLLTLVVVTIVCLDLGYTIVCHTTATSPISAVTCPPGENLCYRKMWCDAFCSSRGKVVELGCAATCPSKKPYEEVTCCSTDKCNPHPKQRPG

Row | Compound | composite z-score [1] | z-score [2] | composite z-score [3] | composite z-score [4] | composite z-score [5] | composite z-score [6] | composite z-score [7] | composite z-score [8] | composite z-score [9] | composite z-score [10]
1 | C=CC[C@@]1(C(=O)N2CCCCC2)N=C(c2ccc(OCCCO)cc2)O[C@@H]1c1ccccc1N=[N+]=[N-] | 1.46 | -1.62 | 0.227 | 1.27 | 0.613 | 0.0472 | 0.214 | 1.54 | 1.05 | 2.11
2 | CCOC(=O)C[C@H]1[C@H](OC(=O)c2ccc(C(=O)c3ccccc3)cc2)[C@@H](NC(=O)Cc2ccc(OC)cc2)c2cc(OCCCO)ccc2N1C(=O)c1ccc2ccccc2n1 | 0.998 | -0.873 | 0.816 | 0.985 | 0.336 | -0.131 | -0.0709 | -0.526 | 0.566 | 0.738
3 | O=C(CS)NCCCCCNC(=O)[C@H]1C[C@H]2C(=O)NCC(=O)N2[C@H]1c1cccc(OCCO)c1 | -1.02 | 1.34 | -0.356 | -0.213 | 0.787 | -0.152 | 0.294 | -0.311 | -0.631 | 0.854
4 | C=CC[C@]1(C(N)=O)COC(c2ccc(OCCCO)cc2)=N1 | -0.287 | -0.243 | 0.237 | -0.257 | -0.296 | -0.0899 | -0.0793 | 0.0519 | 0.837 | 1.37
5 | COCCCNC(=O)[C@@H]1c2ccccc2C(=O)N(Cc2ccccc2OC)[C@H]1c1ccc(CO)cc1 | 0.889 | -1.96 | -0.0144 | 0.349 | 0.392 | 0.0279 | -0.0035 | -0.136 | 1.62 | 0.117
6 | CC[C@@H]1C=C(C(=O)O)[C@H](c2cccc3ccccc23)N1S(=O)(=O)c1ccc(C)cc1 | 0.828 | 0.0731 | 0.132 | 1.45 | 0.725 | 0.0742 | -0.17 | 0.526 | 0.909 | -0.158
7 | CC(C)(C)OC(=O)CC[C@]1(C(N)=O)N=C(c2ccc(OCCCO)cc2)O[C@H]1c1ccccc1 | -0.0059 | 0.666 | -0.23 | 2.64 | 1.66 | 0.116 | 0.707 | 1.36 | 3.07 | 2.12
8 | COCCCNC(=O)[C@@]1(Cc2ccccc2)N=C(c2ccc(OCCCO)cc2)O[C@H]1c1ccccc1CN=[N+]=[N-] | 0.596 | -2.86 | 0.0508 | 2.14 | 0.451 | 0.0445 | 0.496 | 1.36 | 2.35 | 2.23
9 | CCCCCN1CC=CC23O[C@@H]4C=CCOC(=O)[C@@H]4[C@H]2C(=O)N(C(C)CO)[C@@H]3C1=O (stereo not given in full) | -0.967 | 1.01 | -1.39 | -0.0225 | -0.0583 | -0.176 | -0.0146 | 1.04 | -0.901 | -0.394
10 | CC(C)N1CC=CC23O[C@@H]4C=CCOC(=O)[C@@H]4[C@H]2C(=O)N(CCCCCO)[C@@H]3C1=O (stereo not given in full) | -0.608 | -0.147 | -0.624 | 0.0459 | 0.395 | -0.18 | 0.0723 | -0.198 | 1.33 | -0.35
11 | CC(C)[Si](C#CCCCC#N)(Oc1ccccc1Br)C(C)C | 0.845 | -0.071 | 0.0224 | -0.154 | -0.159 | -0.0512 | -0.0553 | -0.213 | 0.528 | 0.453
12 | COCCOC(=O)N1C(=O)[C@@]2(c3cc(C#CCCO)ccc31)[C@H](c1ccc(OCCO)cc1)N1[C@H](c3ccccc3)[C@H](c3ccccc3)OC(=O)[C@H]1[C@@H]2C(N)=O | 1.44 | -1.13 | 0.606 | 0.852 | 0.278 | 0.0136 | 0.171 | 0.226 | 0.918 | 0.338
13 | CN1C(=O)C2C=CC(C(O)C=Cc3ccc([N+](=O)[O-])cc3)N(Nc3ccccc3)C2C1=O (stereo not given) | 1.31 | 0.599 | 0.407 | 0.447 | -0.384 | 0.0182 | 0.207 | -0.175 | 0.582 | 0.627
14 | COc1ccc(C(O)C2C=CC3C(=O)N(C)C(=O)C3N2N(c2ccccc2)c2ccccc2)c2ccccc12 (stereo not given) | -0.452 | 0.352 | 0.0468 | -0.078 | -0.511 | 0.0328 | -0.0011 | 0.0984 | 1.68 | 0.429
15 | O=C1C2C=CC(C(O)c3c(F)cccc3Cl)N(Nc3ccccc3F)C2C(=O)N1c1ccccc1 (stereo not given) | 1.43 | -0.665 | -0.165 | 1.24 | 0.265 | 0.0136 | 0.701 | 0.933 | 1.43 | 0.543
16 | O=C1OCCC=C[C@H]2OC34C=CCN(CCN5CCOCC5)C(=O)[C@H]3N(CCCCCO)C(=O)[C@@H]4C12 (stereo not given in full) | 0.57 | 0.305 | -0.529 | 0.667 | -0.836 | -0.147 | -0.237 | -0.103 | 2.24 | 1.88
17 | OCC1C=C(/C=C/c2ccccc2)CN1Cc1ccccc1Br (stereo not given) | -0.119 | -1.92 | 1.14 | 0.776 | -0.265 | 0.0375 | -0.0553 | -0.266 | 0.289 | 1.12
18 | C=C(CCCC)C(=O)CC[C@@H](OC(C)=O)c1ccc(CO)o1 | 0.0497 | -1.21 | 0.523 | -0.854 | -1.12 | -0.18 | -0.206 | 0.0417 | 2.04 | -0.217
